Among the data in the supplement of paper PMC3898565 are cell viability values, retold here.

Structures are written as SMILES. ± gives the uncertainty stated by the source.

What is called cell viability is a read-out of living cells in per cent, often relative to untreated cells.
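Note: viable cell number estimated from Alamar Blue fluorescence read at 560/90, part of a single-dose primary screen of an FDA-approved drug library.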

The test deals with U87. Put plainly: cell viability relative to vehicle control; higher = less growth inhibition (less active). The settings on record: 10 µM; 72 h.
On to `CCN1CC(CCN2CCOCC2)C(c2ccccc2)(c2ccccc2)C1=O` (centres undefined), for which the cell viability stood at 104 ± 1.3%. As to `CN1CCN(c2nc3cc(C(F)(F)F)ccc3n3cccc23)CC1`, the cell viability came to 111 ± 2%. With `Cc1ncc([N+](=O)[O-])n1CCO` the figure was 104 ± 1.2%. With `COC1=C(OC)C(=O)C(CCCCCCCCCCO)=C(C)C1=O` the figure was 93.41 ± 0.38%; with `CN1CCC(=C2c3ccccc3C=Cc3ccccc32)CC1` [Cyproheptadine], 103.33 ± 0.068%; with `CC12CC3CC(C)(C1)CC(N)(C3)C2`, 123 ± 1.4%. With `CN(C)CCOC(C)(c1ccccc1)c1ccccn1` (centres undefined) [doxylamine succinate] the figure was 96.6 ± 1.2%; with `CCCCc1nc(Cl)c(CO)n1Cc1ccc(-c2ccccc2-c2nnn[nH]2)cc1` [LOSARTAN Potassium], 107 ± 1.9%.

Turning to `OC[C@H]1O[C@@H](Oc2cc(O)cc(/C=C/c3ccc(O)cc3)c2)[C@H](O)[C@@H](O)[C@@H]1O`, the cell viability came to 99.7 ± 3.1%. In the case of `COC(=O)C[C@](O)(CCCC(C)(C)O)C(=O)O[C@@H]1C(OC)=C[C@]23CCCN2CCc2cc4c(cc2[C@H]13)OCO4`, the cell viability is 10.3 ± 0.73%.

`C[C@]12CCC(=O)C=C1CC[C@@H]1[C@@H]2C(=O)C[C@@]2(C)[C@H]1CC[C@]2(O)C(=O)CO`: the cell viability stood at 102 ± 2.8%. With `O=C(c1ccc(F)cc1)C1CCN(CCn2c(=S)[nH]c3ccccc3c2=O)CC1` [Altanserin] the figure was 99.9 ± 2.9%; with `CC(C)(C#N)c1cc(Cn2cncn2)cc(C(C)(C)C#N)c1`, 109 ± 1.3%. Turning to `CC(=O)CCCCn1c(=O)c2c(ncn2C)n(C)c1=O` [Pentoxifylline], the cell viability is 101.9 ± 0.75%. With `CC[C@H](C)C(=O)O[C@H]1CCC=C2C=C[C@H](C)[C@H](CC[C@@H]3C[C@@H](O)CC(=O)O3)[C@H]21` [mevastatin] the figure was 89.1 ± 3.1%; with `CCOC(=O)N1CCC(=C2c3ccc(Cl)cc3CCc3cccnc32)CC1`, 102 ± 2.4%; with `CO[C@H]1/C=C/O[C@@]2(C)Oc3c(C)c(O)c4c(c3C2=O)C2=NC3(CCN(CC(C)C)CC3)NC2=C(NC(=O)/C(C)=C\C=C\[C@H](C)[C@H](O)[C@@H](C)[C@@H](O)[C@@H](C)[C@H](OC(C)=O)[C@@H]1C)C4=O`, 104 ± 2.1%. The value for `CNCCCCOc1ccccc1Cc1ccccc1` [Bifemelane] was 96.1 ± 9.1%; that for `CC(=O)OCC(CCn1cnc2cnc(N)nc21)COC(C)=O` was 104.2 ± 0.4%; that for `CC(C)Oc1ccc2c(=O)c(-c3ccccc3)coc2c1` was 101 ± 2.6%. The value for `CC(C)[C@H]1CC[C@H](C(=O)N[C@H](Cc2ccccc2)C(=O)O)CC1` was 108 ± 1.6%; that for `CCC(=O)NS(=O)(=O)c1ccc(-c2c(-c3ccccc3)noc2C)cc1` was 108.7 ± 0.37%. On to `CC(C)NCC(O)c1ccc(NS(C)(=O)=O)cc1` (centres undefined) [Sotalol], for which the cell viability stood at 101.7 ± 0.99%. The value for `CO[C@@H]1[C@@H](O[C@@H]2O[C@H](C)[C@@H](O[C@H]3C[C@@](C)(O)[C@@H](OC(=O)CC(C)C)[C@H](C)O3)[C@H](N(C)C)[C@H]2O)[C@@H](CC=O)C[C@@H](C)[C@@H](O)/C=C/C=C/C[C@@H](C)OC(=O)C[C@H]1O` was 102 ± 2.2%; that for `CC[C@@]1(O)C(=O)OCc2c1cc1n(c2=O)Cc2cc3c(CN(C)C)c(O)ccc3nc2-1` was 24.1 ± 2%; that for `C[C@H](CCC(=O)O)[C@H]1CC[C@H]2[C@@H]3C(=O)C[C@@H]4CC(=O)CC[C@]4(C)[C@H]3CC(=O)[C@]12C` was 103.4 ± 0.82%.

`Cc1c2oc3c(C)ccc(C(=O)N[C@@H]4C(=O)N[C@H](C(C)C)C(=O)N5CCC[C@H]5C(=O)N(C)CC(=O)N(C)[C@@H](C(C)C)C(=O)O[C@@H]4C)c3nc-2c(C(=O)N[C@@H]2C(=O)N[C@H](C(C)C)C(=O)N3CCC[C@H]3C(=O)N(C)CC(=O)N(C)[C@@H](C(C)C)C(=O)O[C@@H]2C)c(N)c1=O`: the cell viability came out at 16.2 ± 2.6%.

`OCCN1CCN(CCCN2c3ccccc3Sc3ccc(C(F)(F)F)cc32)CC1` [Fluphenazine]: the cell viability was determined as 104.3 ± 0.93%.

As for `COCCOC(=O)C1=C(C)NC(C)=C(C(=O)OC(C)C)C1c1cccc([N+](=O)[O-])c1` (centres undefined), the cell viability was found to be 103 ± 1.5%. As for `CCOc1cc(CC(=O)N[C@@H](CC(C)C)c2ccccc2N2CCCCC2)ccc1C(=O)O`, the cell viability came to 105 ± 1.5%. With `O=C(CCNNC(=O)c1ccncc1)NCc1ccccc1` the figure was 107.8 ± 0.97%. Turning to `O=C1N[C@H](C(=O)O)CS1` [4-Thiazolidinecarboxylic acid, 2-oxo-, (R)- [CAS]], the cell viability was determined as 101.1 ± 0.43%. With `COc1ccc2c(c1)c(CC(=O)O)c(C)n2C(=O)c1ccc(Cl)cc1` [Indomethacin] the figure was 105.6 ± 0.41%; with `CCc1nn(CCCN2CCN(c3cccc(Cl)c3)CC2)c(=O)n1CCOc1ccccc1` [Nefazodone], 100.5 ± 0.27%. Regarding `Cc1ccsc1C(=CCCN1CCC[C@@H](C(=O)O)C1)c1sccc1C`, the cell viability came out at 104 ± 1.1%. With `O=C1c2c(O)cc(O)cc2O[C@H](c2ccc(O)c(O)c2)[C@H]1O` (racemic) the figure was 85.3 ± 2.2%; with `NC(=O)N1c2ccccc2CC(=O)c2ccccc21` [Trileptal], 102 ± 2.4%; with `C=CCc1ccc(O)c(-c2ccc(O)c(CC=C)c2)c1`, 100.7 ± 1%.

As for `C[C@@H](c1ncncc1F)[C@](O)(Cn1cncn1)c1ccc(F)cc1F`, the cell viability was 106 ± 1.7%.
